# Results from the antibiotic and cytotoxicity screens of Wong et al. (2023).
# Screen size: about 39,000 compounds; about 3,300 (8.5%) were called active. This excerpt belongs to a sample that is enriched for actives.
# Tested on: HepG2
# Experiment: cytotoxicity call (relative viability < 0.9)
# Settings: 10 µM
row,Structure (SMILES),cytotoxicity call
1,C[C@@H]1CCCCO[C@H](CN(C)C(=O)Nc2cccc3ccccc23)[C@@H](C)CN([C@H](C)CO)C(=O)c2cc(NS(=O)(=O)c3cccs3)ccc2O1,inactive
2,CN(C)CCCNC(=O)C[C@@H]1CC[C@@H]2[C@H](COC[C@H](O)CN2S(=O)(=O)c2ccccc2)O1,inactive
3,CCCNC(=O)COc1cccc([C@@H](CCc2ccc(OC)c(OC)c2)OC(=O)[C@@H]2CCCCN2C(=O)C(=O)C(C)(C)CC)c1,active
4,COc1ccc(CN(C)C[C@H]2OCCCC[C@@H](C)Oc3ccc(NC(=O)Nc4ccc(C(F)(F)F)cc4)cc3C(=O)N([C@H](C)CO)C[C@@H]2C)cc1,active
5,O=C1OC(=O)[C@H]2[C@@H]1[C@H]1CC[C@H]2O1,active
6,CC(=O)N1CCN(CC(=O)NS(=O)(=O)c2ccccc2)CC1,inactive
7,O=C(NCc1nc2ccccc2[nH]1)C1=C[C@H](c2ccc(C(F)(F)F)cc2)C[C@H](OCc2ccc(CO)cc2)O1,inactive
8,C[C@H](CO)N1C[C@H](C)[C@@H](CN(C)Cc2ccc(Oc3ccccc3)cc2)Oc2ccc(NC(=O)CCCN(C)C)cc2C1=O,inactive
9,Cc1ccccc1C(OCCN(C)C)c1ccccc1.O=C(O)CC(O)(CC(=O)O)C(=O)O (centres undefined),inactive
10,N=C(N=C(N)N)Nc1cccc(Cl)c1,inactive
11,C[C@@H]1CN([C@@H](C)CO)C(=O)c2cc(NS(=O)(=O)c3ccc(Cl)cc3)ccc2O[C@@H](C)CCCCO[C@@H]1CN(C)C(=O)Nc1cccc2ccccc12,inactive
12,C[C@H](CO)N1C[C@H](C)[C@H](CN(C)C(=O)Nc2ccc(F)cc2)Oc2ccc(NC(=O)CCCCCC(=O)Nc3ccccc3N)cc2CC1=O,inactive
13,Cc1noc(C)c1NC(=O)Nc1ccc2c(c1)C(=O)N([C@@H](C)CO)C[C@H](C)[C@@H](CN(C)Cc1ccc(Cl)c(Cl)c1)O2,inactive
14,CO[C@@H]1CN(C)C(=O)c2cc(NC(=O)c3ccc(F)cc3)ccc2OC[C@H](C)N(C(=O)CN(C)C)C[C@@H]1C,inactive
15,CO[C@H]1CN(C)C(=O)c2ccc(NS(=O)(=O)c3ccccc3)cc2OC[C@H](C)N(C(=O)NC(C)C)C[C@@H]1C,inactive
16,C[C@H]1CN([C@@H](C)CO)C(=O)c2cc(NC(=O)CCN3CCOCC3)ccc2O[C@@H]1CN(C)C(=O)Nc1ccc(F)cc1,inactive
17,CSc1ccc2c(c1)N(CCC1CCCCN1C)c1ccccc1S2.Cl (centres undefined),active
18,C[C@H]1CCCCO[C@H](CN(C)Cc2ccc(Cl)c(Cl)c2)[C@@H](C)CN([C@@H](C)CO)C(=O)c2cc(NC(=O)Nc3ccc(F)cc3)ccc2O1,active
19,CC(=O)c1ccc(O)c(C(N)=O)c1,inactive
20,O=C(Nc1ccc(C(=O)Nc2ccc(C(=O)Nc3ccc(S(=O)(=O)O)c4cc(S(=O)(=O)O)cc(S(=O)(=O)O)c34)cc2)cc1)Nc1ccc(C(=O)Nc2ccc(C(=O)Nc3ccc(S(=O)(=O)O)c4cc(S(=O)(=O)O)cc(S(=O)(=O)O)c34)cc2)cc1,inactive
21,C[C@@H]1CCCCO[C@@H](CN(C)S(=O)(=O)c2cccs2)[C@H](C)CN([C@H](C)CO)C(=O)c2cc(NC(=O)NC3CCCCC3)ccc2O1,active
22,C[C@@H]1CN([C@H](C)CO)C(=O)c2cc(NC(=O)CCCN(C)C)ccc2O[C@@H]1CN(C)S(=O)(=O)c1ccccc1,inactive
23,O=C(CN1CCOCC1)N[C@@H]1CC[C@H](CCNC(=O)Nc2cc(F)ccc2F)O[C@@H]1CO,inactive
24,COc1ccc(S(=O)(=O)Nc2ccc3c(c2)CC(=O)N([C@H](C)CO)C[C@@H](C)[C@@H](CN(C)C(=O)Nc2c(C)noc2C)O3)cc1,inactive

row,Structure (SMILES),cytotoxicity call
1,CCOC(=O)C(C#N)C1=NCCC1 (centres undefined),inactive
2,Cc1ccc(S(=O)(=O)Nc2ccc3c(c2)C(=O)N([C@H](C)CO)C[C@@H](C)[C@H](CN(C)C(=O)Nc2ccc4c(c2)OCO4)OCCCC[C@@H](C)O3)cc1,inactive
3,C[C@@H]1CN([C@H](C)CO)C(=O)c2cc(NS(=O)(=O)c3cccs3)ccc2O[C@@H](C)CCCCO[C@@H]1CN(C)C(=O)CCC(F)(F)F,inactive
4,O.O=C(O)C1C(O)CCC2CN3CCc4c([nH]c5ccccc45)C3CC21 (centres undefined),inactive
5,C[C@H]1CN([C@@H](C)CO)C(=O)Cc2cc(NC(=O)Nc3cccc4ccccc34)ccc2O[C@H]1CN(C)S(=O)(=O)c1ccc(Cl)cc1,active
6,COC(=O)C1=CO[C@@H](O[C@@H]2O[C@H](CO)[C@@H](O)[C@H](O)[C@H]2O)[C@@H]2[C@@H](C)[C@@H](O)C[C@H]12,inactive
7,COc1ccc(S(=O)(=O)Nc2cccc3c2O[C@H](CN(C)S(=O)(=O)c2ccccc2)[C@@H](C)CN([C@@H](C)CO)C3=O)cc1,inactive
8,O=C(CN1CCOCC1)NCC[C@H]1CC[C@H](NS(=O)(=O)c2ccc(F)cc2)[C@H](CO)O1,inactive
9,C[C@@H]1CCCCO[C@H](CN(C)C(=O)Nc2ccc(C(F)(F)F)cc2)[C@@H](C)CN([C@H](C)CO)C(=O)c2cc(NS(=O)(=O)c3cccs3)ccc2O1,inactive
10,COc1ccc(S(=O)(=O)Nc2ccc3c(c2)C(=O)N([C@@H](C)CO)C[C@H](C)[C@@H](CN(C)Cc2ccc(Cl)c(Cl)c2)OCCCC[C@@H](C)O3)cc1,active
11,Cc1noc(C)c1NC(=O)N(C)C[C@@H]1Oc2ccc(NC(=O)Cn3cnnn3)cc2CC(=O)N([C@H](C)CO)C[C@@H]1C,inactive
12,C[C@@H]1CCCCO[C@@H](CN(C)Cc2ccc(Cl)c(Cl)c2)[C@@H](C)CN([C@H](C)CO)C(=O)c2cc(NC(=O)c3ccccc3)ccc2O1,inactive
13,COC(=O)c1c2oc(c1C(=O)OC)C(=O)N[C@H](Cc1ccccc1)Cn1cc(nn1)CNC(=O)[C@@H](Cc1ccccc1)NC(=O)N[C@@H](CO)CC2,inactive
14,C[C@@H]1CCCCO[C@H](CN(C)C(=O)Nc2ccc(F)cc2)[C@H](C)CN([C@@H](C)CO)C(=O)c2cc(NC(=O)Nc3ccc4c(c3)OCO4)ccc2O1,inactive
15,CC(=O)NCc1c(I)c(NC(C)=O)c(I)c(C(=O)O)c1I,inactive
16,COc1ccc(NC(=O)Nc2cccc3c2O[C@H](CN(C)Cc2ccc(-c4ccccc4)cc2)[C@H](C)CN([C@@H](C)CO)C3=O)cc1,active
17,COc1cccc(S(=O)(=O)N(C)C[C@@H]2Oc3ncc(-c4ccc(F)cc4)cc3C(=O)N([C@H](C)CO)C[C@@H]2C)c1,inactive
18,O=C(C[C@@H]1C[C@H]2c3cc(NC(=O)Nc4ccc(C(F)(F)F)cc4)ccc3O[C@H]2[C@@H](CO)O1)NCCc1ccccc1,inactive
19,C[C@H](CO)N1C[C@H](C)[C@H](CN(C)C(=O)Nc2cccc3ccccc23)OCCCC[C@H](C)Oc2ccc(NS(=O)(=O)c3ccc(F)cc3)cc2C1=O,inactive
20,Cc1noc(C)c1NC(=O)Nc1cccc2c1O[C@@H](CN(C)Cc1ccc(Cl)c(Cl)c1)[C@@H](C)CN([C@@H](C)CO)C2=O,inactive
21,C[C@@H]1CCCCO[C@H](CN(C)Cc2ccc3c(c2)OCO3)[C@H](C)CN([C@@H](C)CO)C(=O)c2cc(NC(=O)Cc3ccccc3)ccc2O1,inactive
22,Cc1ccc(S(=O)(=O)N(C)C[C@H]2OCCCC[C@H](C)Oc3ccc(NS(=O)(=O)c4ccc(Cl)cc4)cc3C(=O)N([C@H](C)CO)C[C@H]2C)cc1,inactive
23,CCSc1nc(-c2ccc(C)cc2)cc(C(F)(F)F)c1C#N,inactive
